Assay outcomes: PubChem BioAssay, several laboratories
Rows were chosen to be rich in hits. Some 2.4% of all compounds tested hit in one or more screens of this group.
EP2 mod = modulates human prostaglandin E2 receptor EP2 signaling. EP2-expressing cells, cAMP HTRF FRET, PGE2 co-stimulation. AID 940. induction, % at 25 µM. 0.83% of 260,000 active;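 active means compounds whose cAMP rise, as percent of the full-agonist control response, exceeds 60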;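 further: rat C6 glioma line stably carrying human EP2 under a CMV promoter; the protocol text gives 20 µM as final concentration; 100% = response of wells given 1 µM PGE2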
Arbovirus inh = antivirals against arbovirus infection; arbovirus infection cell-based antiviral screen; inhibition, % at 10 µM; 0.37% of 200,000 active; in the data active means inhibition above about 30%
PGE2 EP2 inh = blocks the human prostaglandin E2 receptor EP2; inhibition, % at 25 µM; P43116; C6 glioma cells expressing human EP2, cAMP TR-FRET; cells stimulated with saturating PGE2; 0.52% of 260,000 active;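 active means percent inhibition above 40 after rounding to a whole number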;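 further: rat C6 glioma host cells with rolipram phosphodiesterase inhibitor present; the protocol text gives 20 µM as final concentration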
p97 inhibitor = inhibitors of human p97 ATPase; P55072; 0.42% of 220,000 active; inhibition, % at 8 µM; recombinant p97 ATPase, Kinase-Glo ATP luminescence, 3 h; in the data active means inhibition above about 15%;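 further: 0% = DMSO vehicle and 100% = wells lacking enzyme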
Hck Nef HTS = inhibitors of human Hck kinase activated by Nef | inhibition, % at 20 µM | Recombinant Hck-YEEI plus Nef, Z-Lyte FRET kinase assay | 0.68% of 220,000 active;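 active means Hck-Nef kinase inhibition above about 50%, limit read from the data; inactive means inhibition below that limit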;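 further: 0% = DMSO with Hck plus Nef and 100% = Hck alone without Nef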
Hck Nef conf = Hck-Nef kinase inhibition, confirmation. shares compounds with Hck Nef HTS. Recombinant Hck-YEEI:Nef, Z-Lyte FRET kinase assay. calls only at 10 µM. 28% of 1,300 active;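 active means average inhibition of at least 50%, with Z-scores no higher than 3 in both the phospho-tyrosine peptide and fluorescence counterscreens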
An asterisk follows results filed as active; i = inactive; . = not tested or not shown; + = active, no number.

SMILES | EP2 mod | Arbovirus inh | PGE2 EP2 inh | p97 inhibitor | Hck Nef HTS | Hck Nef conf
CCOc1ccc(-n2c(N)c(C(=O)NCc3ccco3)c3nc4ccccc4nc32)cc1 | 7.4 | 6.9 | 17.3 | 3.9 | 52.9* | i
Fc1ccccc1/C=N/Nc1ncnc2nc[nH]c12 | -9.5 | -7.0 | 4.9 | 7.1 | 55.7* | +
CCc1ccc2[nH]c(=O)c(C(c3nnnn3Cc3ccc(OC)cc3)N3CCCC(C)C3)cc2c1 (stereo unspecified) | 27.7 | . | 15.9 | . | . | .
CCN(CC)c1cc(NCCO)c([N+](=O)[O-])c2nonc12 | 8.9 | 11.7 | -0.3 | 5.2 | 56.4* | i
O=C(Nc1nc2cc3c(cc2s1)OCCO3)C1=COCCO1 | -18.4 | . | 15.1 | -36.1 | 6.5 | .
CCOC(=O)CCc1c(C)c2ccc(OCC(=O)N(CC)CC)c(C)c2oc1=O | -35.4 | -2.8 | 5.7 | 1.8 | -3.3 | .
Cc1ccccc1Nc1ncnc2c1cnn2-c1ccccc1 | 3.2 | -12.2 | 12.3 | -3.0 | 56.0* | +
O=C1N=C(N2CCN(c3ccccc3)CC2)S/C1=C/c1ccco1 | -45.6 | . | 12.3 | 6.1 | 52.2* | i
CCOC(=O)c1c(NC(=O)c2ccco2)sc2c1CCCC2 | 19.8 | -1.8 | 11.2 | -1.0 | 4.1 | .
CCN=C1S/C(=C\c2cn(C(C)=O)nc2-c2ccccc2)C(=O)N1CC | 18.7 | -13.7 | 0.3 | -1.3 | 1.6 | .
Cc1ccc(C(=O)CSc2nnc3c(C)cc4cc5c(cc4n23)OCO5)cc1 | 15.5 | . | 15.1 | . | . | .
CCC(CN1CCOCC1)NC(=O)Cc1csc(-c2ccccn2)n1 (stereo unspecified) | 14.4 | . | 2.8 | . | . | .
Cc1ccc(-c2nnc(-c3ccc(NC(=O)c4ccco4)cc3)o2)cc1 | 22.4 | -5.9 | 17.9 | 0.1 | 108.0* | i
COc1ccc(C(=O)Nc2ccc(N3CCN(S(C)(=O)=O)CC3)cc2)cc1Cl | -12.9 | . | 9.1 | . | . | .
CCc1c(C)sc2ncn(C3CCN(C(=O)CN4CCCC4=O)CC3)c(=O)c12 | -20.3 | . | 10.3 | . | . | .
CCCCCn1c(N2CCN(c3cccc(Cl)c3)CC2)nc2c1c(=O)[nH]c(=O)n2C | 57.5 | -2.9 | 11.0 | 0.8 | 1.3 | .
CC(=O)NC1(c2ccccc2F)CCN(Cc2cnn(Cc3ccccc3)c2C)CC1 | 11.9 | . | 3.2 | . | . | .
C=CCN1C(=O)/C(=C/c2ccc(OC(C)=O)c(OCC)c2[N+](=O)[O-])SC1=S | -56.3 | -5.6 | 10.4 | 10.3 | 25.7 | .
COc1ccc(NC(=S)N(CCN(C)C)Cc2cc3c(C)ccc(C)c3[nH]c2=O)cc1 | -71.7 | . | 15.6 | . | . | .
COc1ccc(-c2nnn(CC(=O)NCCc3ccc(OC)c(OC)c3)n2)cc1 | -19.5 | -0.6 | 1.2 | 1.4 | 96.9* | i
CCCCC1=CC2=CC(=O)C(C)(OC(=O)CCc3ccccc3)C(=O)C2=CO1 (stereo unspecified) | 27.6 | . | 12.7 | . | 67.0* | +
CCC(C)(C)n1nnnc1C(c1cc(OC)ccc1OC)N1CCN(c2ccccc2OC)CC1 (stereo unspecified) | 30.5 | . | 7.9 | . | . | .
O=C(CSc1nc2nn(-c3ccccc3)c(=O)c-2c2n1CCCCC2)NCCc1ccccc1 | 5.7 | 31.8* | 6.0 | -1.7 | 20.8 | .
COC(=O)/C(=C/c1c[nH]c2ccccc12)NC(C)=O | -15.4 | 7.7 | 9.7 | 3.1 | 4.0 | .
Cc1cccc(NC(=O)Cn2c(O)c(N=NC(=O)c3ccccc3O)c3ccccc32)c1 | 5.6 | -2.5 | 4.2 | 3.2 | 50.6* | +
SMILES | EP2 mod | Arbovirus inh | PGE2 EP2 inh | p97 inhibitor | Hck Nef HTS | Hck Nef conf
O=C1CN(C(=O)COC(=O)/C=C/c2ccco2)c2ccccc2N1 | -12.4 | 1.2 | 2.3 | 7.9 | 53.1* | i
CCN(CC)c1ccc(/C=C2/C(=O)c3ccc(C(=O)O)cc3C2=O)cc1 | 38.9 | 0.2 | 11.0 | 5.5 | 55.4* | i
Cc1ccc(-c2nn3c(C)nnc3s2)cc1NC(=O)c1ccc(-c2cccc(Cl)c2)o1 | -4.8 | -26.3 | 11.5 | 7.2 | 15.2 | .
CC(C)c1nc2sc3c(NCc4ccccc4)ncnc3c2c2c1COC(C)(C)C2 | 38.4 | -1.2 | 7.3 | 0.4 | 3.5 | .
N#Cc1cn(Cc2ccccc2)c2ccccc12 | 63.0* | -34.2 | 6.0 | -4.5 | 11.8 | .
O=C(O)CCC(=O)NNc1ncnc2ccccc12 | 15.7 | -2.5 | 5.9 | 2.5 | 52.4* | i
CCc1cccc2c(C(=O)CCl)c[nH]c12 | -2.1 | 18.4 | 14.4 | 17.9* | 4.5 | .
COc1ccc(Nc2ccnc(Nc3ccc(OC)cc3)n2)cc1 | -2.9 | -38.8 | 8.8 | 6.3 | 88.3* | +
O=C(N/N=C/c1c[nH]c2ccccc12)c1ccc2c(c1)OCCO2 | -42.7 | . | 11.3 | 9.7 | 13.9 | .
